Reference: PubChem BioAssay (Tox21)
Inconclusive results are not listed. Activity calls are given as the source filed them. Calls come from the whole dose curve; as a rule, active = well fitted curve in the direction sought with a large enough effect in the repeat runs; inconclusive = weak or mixed curves; inactive = no such curve, though single readings can be large; an effect the other way counts as inactive or inconclusive.

Columns and labels:
[1] = qHTS RealTime-Glo MT Cell Viability Assay in HepG2 cells - 24 hour (AID 1224867); note: nearly all actives have a fitted effect of over 50% in size
Summary of the method: (§1)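 HepG2 cells (600/well) were dispensed with RealTime-Glo reagents, incubated 5 h at 37 °C, then treated with compounds in DMSO for up to 40 h. Nonlytic NanoLuc luminescence reflecting viable cells was read at each stated time point.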

[2] = qHTS RealTime-Glo MT Cell Viability Assay in HEK293 cells - 32 hour (AID 1224868); note: top concentration of the series differs between compounds; nearly all actives have a fitted effect of over 50% in size
Summary of the method: (§2)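 HEK293 cells seeded with NanoLuc/prosubstrate reagent, rested 5 h at 37 C, then dosed and kept at 37 C up to 40 h. Nonlytic real-time luminescence from viable cells read at 0, 8, 16, 24, 32 and 40 h.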

[3] = A CellTox Green Cytotoxicity Assay to monitor cytotoxicity in HEK293 cells - 0 hour (AID 1224869); note: nearly all actives have a fitted effect of over 50% in size; note: potency is the fitted concentration of half-maximal effect
Summary of the method: (§3)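 Nonlytic real-time cytotoxicity: HEK293 + CellTox Green reagent plated, 5 h preincubation, pintool compound addition (23 nL in DMSO), 37 C for 40 h, fluorescence measured at successive time points.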

[4] = qHTS RealTime-Glo MT Cell Viability Assay in HepG2 cells - 40 hour (AID 1224870); note: nearly all actives have a fitted effect of over 50% in size
Summary of the method: (§4)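 HepG2 cells (600/well) mixed with RealTime-Glo MT reagent, settled 5 h at 37 C/5% CO2 before compound addition. Nonlytic NanoLuc luminescence from viable-cell prosubstrate reduction read repeatedly during 40 h treatment at 37 C.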

[5] = A CellTox Green Cytotoxicity Assay to monitor cytotoxicity in HEK293 cells - 40 hour (AID 1224871); note: nearly all actives have a fitted effect of over 45% in size; note: potency is the fitted concentration of half-maximal effect
Summary of the method: as §3

[6] = qHTS RealTime-Glo MT Cell Viability Assay in HEK293 cells - 16 hour (AID 1224872)
Summary of the method: as §2

[7] = qHTS RealTime-Glo MT Cell Viability Assay in HepG2 cells - 8 hour (AID 1224873); note: nearly all actives have a fitted effect of over 55% in size
Summary of the method: as §4

[8] = qHTS RealTime-Glo MT Cell Viability Assay in HEK293 cells - 40 hour (AID 1224874); conditions: RealTime-Glo luminescence; max response: hits give low values; note: nearly all actives have a fitted effect of over 50% in size
Summary of the method: (§5)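 Cells were seeded together with NanoLuc luciferase and a prosubstrate that viable cells reduce to a luciferase substrate. After a 5 h incubation at 37 C/5% CO2, compounds were added and luminescence was measured repeatedly during 40 h of treatment.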

[9] = A CellTox Green Cytotoxicity Assay to monitor cytotoxicity in HEK293 cells - 24 hour (AID 1224875); note: nearly all actives have a fitted effect of over 45% in size; note: potency is the fitted concentration of half-maximal effect
Summary of the method: as §3

[10] = A CellTox Green Cytotoxicity Assay to monitor cytotoxicity in HepG2 cells - 16 hour (AID 1224876); note: nearly all actives have a fitted effect of over 45% in size; note: potency is the fitted concentration of half-maximal effect
Summary of the method: (§6)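 Read-out is fluorescence of a cyanine dye excluded from live cells that stains DNA of dead HepG2 cells, with signal proportional to cytotoxicity. Plates were read at 0, 8, 16, 24, 32 and 40 h after compound addition.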

[11] = qHTS RealTime-Glo MT Cell Viability Assay in HepG2 cells - 32 hour (AID 1224877); note: nearly all actives have a fitted effect of over 55% in size
Summary of the method: as §1

[12] = A CellTox Green Cytotoxicity Assay to monitor cytotoxicity in HepG2 cells - 24 hour (AID 1224878); note: nearly all actives have a fitted effect of over 45% in size; note: potency is the fitted concentration of half-maximal effect
Summary of the method: as §6

[13] = A CellTox Green Cytotoxicity Assay to monitor cytotoxicity in HepG2 cells - 40 hour (AID 1224879); note: nearly all actives have a fitted effect of over 40% in size; note: potency is the fitted concentration of half-maximal effect
Summary of the method: as §6

[14] = qHTS RealTime-Glo MT Cell Viability Assay in HEK293 cells - 0 hour (AID 1224880)
Summary of the method: as §5

[15] = A CellTox Green Cytotoxicity Assay to monitor cytotoxicity in HEK293 cells - 32 hour (AID 1224881); note: nearly all actives have a fitted effect of over 40% in size; note: potency is the fitted concentration of half-maximal effect
Summary of the method: as §3

[16] = A CellTox Green Cytotoxicity Assay to monitor cytotoxicity in HepG2 cells - 0 hour (AID 1224882); note: nearly all actives have a fitted effect of over 35% in size; note: potency is the fitted concentration of half-maximal effect
Summary of the method: as §6

[17] = A CellTox Green Cytotoxicity Assay to monitor cytotoxicity in HepG2 cells - 32 hour (AID 1224883); note: nearly all actives have a fitted effect of over 50% in size; note: potency is the fitted concentration of half-maximal effect
Summary of the method: as §6

[18] = A CellTox Green Cytotoxicity Assay to monitor cytotoxicity in HEK293 cells - 8 hour (AID 1224884); note: nearly all actives have a fitted effect of over 35% in size; note: potency is the fitted concentration of half-maximal effect
Summary of the method: as §3

[19] = qHTS RealTime-Glo MT Cell Viability Assay in HepG2 cells - 16 hour (AID 1224885); note: nearly all actives have a fitted effect of over 50% in size
Summary of the method: as §1

[20] = qHTS RealTime-Glo MT Cell Viability Assay in HEK293 cells - 24 hour (AID 1224886)
Summary of the method: as §2
% is set by controls: 0 for no effect and ±100 for the full control effect.

CCCCC1CCC(O)CC1 (stereo not given)
inactive: outcome [1] | Potency [2] | Potency [3] | outcome [4] | Potency [5] | Potency [6] | outcome [7] | max response [8] -3.78% | Potency [9] | Potency [10] | outcome [11] | Potency [12] | Potency [13] | Potency [14] | Potency [15] | Potency [16] | Potency [17] | Potency [18] | outcome [19] | Potency [20]

CN(C)CCCO[C@@H]1[C@H]2OC(C)(C)O[C@H]2O[C@@H]1C(O)CO (stereo not given in full)
inactive: outcome [1] | Potency [2] | Potency [3] | outcome [4] | Potency [5] | Potency [6] | outcome [7] | max response [8] 0.847% | Potency [9] | Potency [10] | outcome [11] | Potency [12] | Potency [13] | Potency [14] | Potency [15] | Potency [16] | Potency [17] | Potency [18] | outcome [19] | Potency [20]

CC1(C)[C@H]2CC[C@](C)(C2)[C@H]1O
inactive: outcome [1] | Potency [2] | Potency [3] | outcome [4] | Potency [5] | Potency [6] | outcome [7] | max response [8] -1.99% | Potency [9] | Potency [10] | outcome [11] | Potency [12] | Potency [13] | Potency [14] | Potency [15] | Potency [16] | Potency [17] | Potency [18] | outcome [19] | Potency [20]

C=Cc1ccc(C(C)(C)C)cc1
inactive: outcome [1] | Potency [2] | Potency [3] | outcome [4] | Potency [5] | Potency [6] | outcome [7] | max response [8] -0.639% | Potency [9] | Potency [10] | outcome [11] | Potency [12] | Potency [13] | Potency [14] | Potency [15] | Potency [16] | Potency [17] | Potency [18] | outcome [19] | Potency [20]

CCCCCCCCCOC(=O)CCCCC(=O)OCCCCCCC
inactive: outcome [1] | Potency [2] | outcome [4] | Potency [6] | outcome [7] | max response [8] 0.901% | outcome [11] | Potency [14] | outcome [19] | Potency [20]
active: Potency [3] 43.6 µM | Potency [5] 24.5 µM | Potency [9] 24.5 µM | Potency [10] 24.5 µM | Potency [12] 24.5 µM | Potency [13] 24.5 µM | Potency [15] 24.5 µM | Potency [16] 27.5 µM | Potency [17] 24.5 µM | Potency [18] 38.9 µM

Cc1c(NC(=O)c2cccnc2)c(=O)n(-c2ccccc2)n1C
inactive: outcome [1] | Potency [2] | Potency [3] | outcome [4] | Potency [5] | Potency [6] | outcome [7] | max response [8] 2.99% | Potency [9] | Potency [10] | outcome [11] | Potency [12] | Potency [13] | Potency [14] | Potency [15] | Potency [16] | Potency [17] | Potency [18] | outcome [19] | Potency [20]
